# According to PubChem BioAssay:
# The source made the active and inactive calls.
# How the values were obtained:
# [1] = target: Albumin (Bos taurus) (UniProt P02769); assay: compounds binding labelled BSA control protein – biochemical, small-molecule microarray, Alexa647 label, 635/667 nm fluorescence, artefact control for SMM control protein annotation, profiling panel (AID 1118); settings: BSA-A647 binding, fluorescence 635 nm, higher = more signal;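 further: score merges 667 nm emission intensity and signal-to-noise per printed compound spot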
# [2] = probe aXIP binding to arrayed compounds – biochemical, NeuroSMM set, 635/667 nm fluorescence, primary screen (AID 1119); settings: small-molecule microarray, higher = more signal, called active from +8 up or from −8 down;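 further: probe is the protein aXip251-270 applied at 1 µg/mL to compound-printed slides; binding of probe to printed compounds measured as 667 nm fluorescence plus signal to noise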
# [3] = probe aNOTCH3 binding on compound microarray – biochemical, small-molecule microarray, 635/667 nm fluorescence, primary screen (AID 1120); settings: higher = more signal;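 further: probe is a biotin-tagged antibody raised against NOTCH3 rather than NOTCH3 protein; score merges spot fluorescence near 667 nm with spot signal to noise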
# [4] = probe aNOTCH2 binding on compound microarray – biochemical, small-molecule microarray, 635/667 nm fluorescence, primary screen (AID 1121); settings: higher = more signal;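 further: score merges feature fluorescence read at 667 nm with its signal to noise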
# [5] = target: Carbonic anhydrase 2 (Homo sapiens) (UniProt P00918); assay: compounds binding carbonic anhydrase 2 – biochemical, small-molecule microarray, Alexa647-labelled CAII, profiling panel (AID 1122); settings: CAII-A647 binding fluorescence, higher = more signal
# [6] = COS7 lysate on small-molecule microarray, probe aHis, 635 nm (AID 1123); settings: COS7 cell lysate, fluorescence, higher = more signal;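 further: z-score combines 667nm fluorescence intensity with signal-to-noise per printed compound spot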
# [7] = probe aLAP1 signal on lysate-treated microarray – cell lysate, small-molecule microarray, COS7 lysate, primary screen (AID 1124); settings: probe aLAP1, fluorescence, higher = more signal;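 further: lysate comes from COS7 cells expressing LAP1 and is applied at 0.3 µg/mL; score merges spot fluorescence near 667 nm with signal-to-noise over triplicate slides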
# [8] = tested on: Sam68 (KHDRBS1); assay: compounds binding KHDRBS1 protein – biochemical, small-molecule microarray, 635 nm fluorescence, primary screen (AID 1125); settings: higher = more signal;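 further: score merges 667 nm channel intensity with signal to noise over triplicate slides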
# [9] = tested on: Chordin-like protein 2 (CHRDL2); assay: compounds binding chordin-like 2 – biochemical, small-molecule microarray, 635 nm fluorescence, primary screen (AID 1126); settings: fluorescence 635 nm, higher = more signal;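 further: printed compound slides probed with Chrdl2 protein at 4 µg/mL for 1 h at 4 C; score merges 667 nm emission intensity with signal to noise over three replicate slides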
# [10] = target: Concanavalin-A (Canavalia ensiformis) (UniProt P02866); assay: compounds binding concanavalin A lectin – biochemical, small-molecule microarray, Alexa647 label, 635 nm, artefact control for SMM control protein annotation, primary screen (AID 1127); settings: ConA-A647 binding fluorescence, higher = more signal;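 further: z combines 667 nm emission intensity with signal-to-noise across three replicate slides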
# [11] = compounds binding Alexa647 anti-His antibody – biochemical, small-molecule microarray, 635 nm fluorescence, artefact control for SMM control protein annotation, primary screen (AID 1128); settings: higher = more signal;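 further: score merges feature fluorescence with signal-to-noise for each printed compound spot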
# [12] = tested on: Human papillomavirus type 1a E7 protein (residues 1-88); assay: HPV1a E7 small-molecule binders, primary screen, biochemical, small-molecule microarray, residues 1-88, 635 nm (AID 1129); settings: small-molecule microarray binding, fluorescence 635 nm; higher = more signal
# [13] = target: Focal adhesion kinase 1 (Homo sapiens) (UniProt Q05397); assay: PTK2 protein binding on printed compound slides – biochemical, small-molecule microarray, 635/667 nm fluorescence, BSA, DTT, primary screen (AID 1130); settings: 635 nm fluorescence, higher = more signal;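 further: composite of spot emission at 667 nm and signal to noise over triplicate slides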
# [14] = tested on: Fibrinogen (Alexa647-labelled); assay: Alexa647-fibrinogen binding to printed small molecules – biochemical, small-molecule microarray, 635/667 nm fluorescence, artefact control for SMM control-protein annotation, profiling panel (AID 1131); settings: fibrinogen-A647 binding fluorescence, higher = more signal;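 further: z-score merges 667 nm fluorescence with per-spot signal-to-noise over triplicate slides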
# [15] = target: Follistatin (Homo sapiens) (UniProt P19883); assay: FST protein binding to printed compounds – biochemical, small-molecule microarray, 635/667 nm fluorescence, primary screen (AID 1132); settings: 635 nm fluorescence, higher = more signal
# [16] = target: Fibroblast growth factor 2 (Homo sapiens) (UniProt P09038); assay: basic fibroblast growth factor binding to printed compounds – biochemical, small-molecule microarray, 635/667 nm fluorescence, primary screen (AID 1133); settings: FGF2, fluorescence 635/667, higher = more signal
# [17] = JC-1 mitochondrial potential readout, lung cancer cells – cell-based, A549, JC-1 fluorescence, basal, 24 h, 100 nL, profiling panel (AID 1138); settings: higher = more signal;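 further: A549 lung adenocarcinoma cells under basal conditions with no added stimulus; test concentration not given here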
# [18] = tested on: Lefty1; assay: Lefty1 protein binding to printed compounds – biochemical, small-molecule microarray, 635/667 nm fluorescence, primary screen (AID 1139); settings: fluorescence 635/667, higher = more signal
# [19] = tested on: wheat germ agglutinin (Triticum aestivum), Alexa647-labelled; assay: Alexa647-WGA lectin binding to printed small molecules – biochemical, small-molecule microarray, 635/667 nm fluorescence, artefact control for SMM control-protein annotation, profiling panel (AID 1140); settings: WGA-A647 binding, 635 nm fluorescence, higher = more signal;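 further: score merges 667 nm feature emission with signal to noise over triplicate slides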
# [20] = target: Luciferin 4-monooxygenase (Photinus pyralis) (UniProt P08659); assay: inhibition of purified Photinus pyralis luciferase – biochemical, luminescence, purified enzyme, 2006 set, primary screen (AID 1141); settings: purified firefly luciferase, SteadyGlo luminescence, 30 min; higher = more signal, called active from +8 up or from −8 down;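 further: cell-free assay with purified firefly luciferase at 100 ng per well in PBS; test concentration not given here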
# Sequence of Luciferin 4-monooxygenase (Photinus pyralis) (P08659 whole entry, looked up): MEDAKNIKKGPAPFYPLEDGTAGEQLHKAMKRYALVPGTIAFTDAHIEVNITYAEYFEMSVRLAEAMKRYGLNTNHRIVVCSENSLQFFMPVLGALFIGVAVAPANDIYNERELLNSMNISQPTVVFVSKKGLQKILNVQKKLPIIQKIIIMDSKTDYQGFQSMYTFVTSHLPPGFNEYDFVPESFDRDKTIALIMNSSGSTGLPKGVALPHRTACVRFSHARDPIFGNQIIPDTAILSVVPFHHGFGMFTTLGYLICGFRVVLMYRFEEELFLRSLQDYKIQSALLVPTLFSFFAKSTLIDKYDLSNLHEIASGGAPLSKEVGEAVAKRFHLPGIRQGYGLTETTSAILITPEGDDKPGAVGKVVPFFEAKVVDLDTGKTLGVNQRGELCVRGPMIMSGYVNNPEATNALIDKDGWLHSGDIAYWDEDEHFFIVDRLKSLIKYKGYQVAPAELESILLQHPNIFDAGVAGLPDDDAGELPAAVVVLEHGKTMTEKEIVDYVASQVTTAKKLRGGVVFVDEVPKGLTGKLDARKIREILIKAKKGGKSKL
# Sequence of Concanavalin-A (Canavalia ensiformis) (P02866 whole entry, looked up): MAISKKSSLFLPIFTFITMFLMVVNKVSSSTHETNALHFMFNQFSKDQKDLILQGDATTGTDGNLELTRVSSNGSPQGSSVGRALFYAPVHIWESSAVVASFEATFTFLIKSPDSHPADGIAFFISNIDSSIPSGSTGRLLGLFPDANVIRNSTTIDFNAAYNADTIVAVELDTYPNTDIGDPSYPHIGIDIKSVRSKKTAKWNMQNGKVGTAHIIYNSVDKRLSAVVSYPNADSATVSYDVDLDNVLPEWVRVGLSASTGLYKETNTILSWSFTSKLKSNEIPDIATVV
# Sequence of Follistatin (Homo sapiens) (P19883 whole entry, looked up): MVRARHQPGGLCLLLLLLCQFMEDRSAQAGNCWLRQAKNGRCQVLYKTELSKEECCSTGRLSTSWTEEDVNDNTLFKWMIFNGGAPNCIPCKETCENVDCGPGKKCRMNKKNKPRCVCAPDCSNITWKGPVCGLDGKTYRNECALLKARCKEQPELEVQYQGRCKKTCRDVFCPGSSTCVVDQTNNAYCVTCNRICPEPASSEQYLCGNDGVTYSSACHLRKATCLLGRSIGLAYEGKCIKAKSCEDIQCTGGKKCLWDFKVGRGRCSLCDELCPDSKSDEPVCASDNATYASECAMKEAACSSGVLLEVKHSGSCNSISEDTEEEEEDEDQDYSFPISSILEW
# Sequence of Focal adhesion kinase 1 (Homo sapiens) (Q05397 whole entry, looked up): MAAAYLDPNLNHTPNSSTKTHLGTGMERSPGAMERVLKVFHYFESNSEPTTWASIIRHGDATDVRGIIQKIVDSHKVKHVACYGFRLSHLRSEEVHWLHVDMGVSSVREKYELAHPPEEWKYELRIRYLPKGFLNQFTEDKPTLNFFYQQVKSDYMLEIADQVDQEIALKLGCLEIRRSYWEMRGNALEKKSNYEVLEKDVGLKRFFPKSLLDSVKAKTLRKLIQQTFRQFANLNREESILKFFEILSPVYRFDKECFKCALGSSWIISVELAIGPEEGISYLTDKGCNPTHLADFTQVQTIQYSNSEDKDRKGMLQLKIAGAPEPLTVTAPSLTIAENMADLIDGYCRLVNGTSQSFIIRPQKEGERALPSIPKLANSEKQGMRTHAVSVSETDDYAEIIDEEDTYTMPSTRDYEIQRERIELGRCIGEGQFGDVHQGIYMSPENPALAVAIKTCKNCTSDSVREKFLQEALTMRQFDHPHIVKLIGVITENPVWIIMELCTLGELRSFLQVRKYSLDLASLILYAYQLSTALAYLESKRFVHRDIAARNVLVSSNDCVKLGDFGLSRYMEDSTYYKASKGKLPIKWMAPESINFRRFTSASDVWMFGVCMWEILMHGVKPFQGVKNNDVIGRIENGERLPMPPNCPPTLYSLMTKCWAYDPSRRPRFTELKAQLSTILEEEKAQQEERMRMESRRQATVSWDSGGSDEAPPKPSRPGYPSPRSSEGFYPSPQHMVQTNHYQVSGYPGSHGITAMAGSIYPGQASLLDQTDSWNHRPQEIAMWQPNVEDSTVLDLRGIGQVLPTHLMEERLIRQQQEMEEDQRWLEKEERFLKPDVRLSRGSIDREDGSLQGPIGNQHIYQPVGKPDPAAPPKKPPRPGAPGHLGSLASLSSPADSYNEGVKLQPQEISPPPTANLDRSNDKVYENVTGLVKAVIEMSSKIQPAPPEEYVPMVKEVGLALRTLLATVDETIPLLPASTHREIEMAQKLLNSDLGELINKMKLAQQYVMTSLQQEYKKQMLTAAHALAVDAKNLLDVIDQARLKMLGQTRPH
# Sequence of Albumin (Bos taurus) (P02769 whole entry, looked up): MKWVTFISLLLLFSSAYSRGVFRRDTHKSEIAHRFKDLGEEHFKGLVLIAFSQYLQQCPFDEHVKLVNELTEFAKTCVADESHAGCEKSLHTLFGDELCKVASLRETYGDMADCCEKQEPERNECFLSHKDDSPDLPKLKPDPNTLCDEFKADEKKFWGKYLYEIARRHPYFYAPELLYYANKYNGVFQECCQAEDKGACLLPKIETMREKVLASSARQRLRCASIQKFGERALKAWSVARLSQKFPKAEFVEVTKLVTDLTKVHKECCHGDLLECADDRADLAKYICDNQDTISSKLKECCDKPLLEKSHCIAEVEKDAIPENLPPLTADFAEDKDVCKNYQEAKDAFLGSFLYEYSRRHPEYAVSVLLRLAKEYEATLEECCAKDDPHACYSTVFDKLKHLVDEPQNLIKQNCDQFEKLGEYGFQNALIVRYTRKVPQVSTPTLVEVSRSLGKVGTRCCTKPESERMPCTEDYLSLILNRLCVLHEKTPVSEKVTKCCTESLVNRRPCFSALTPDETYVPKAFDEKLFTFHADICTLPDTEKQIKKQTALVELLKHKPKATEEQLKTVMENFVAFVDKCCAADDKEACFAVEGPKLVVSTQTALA
# Sequence of Fibroblast growth factor 2 (Homo sapiens) (P09038 whole entry, looked up): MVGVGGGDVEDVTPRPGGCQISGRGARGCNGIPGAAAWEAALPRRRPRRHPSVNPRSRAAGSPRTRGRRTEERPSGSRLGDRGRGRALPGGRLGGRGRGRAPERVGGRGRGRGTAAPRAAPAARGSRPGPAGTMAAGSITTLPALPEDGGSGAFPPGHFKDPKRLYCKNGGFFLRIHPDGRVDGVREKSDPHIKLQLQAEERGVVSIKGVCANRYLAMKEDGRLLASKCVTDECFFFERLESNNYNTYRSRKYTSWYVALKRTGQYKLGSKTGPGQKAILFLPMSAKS
SMILES,composite z-score [1],composite Z-score [2],composite z-score [3],composite z-score [4],composite z-score [5],composite z-score [6],composite z-score [7],composite z-score [8],composite z-score [9],composite z-score [10],composite z-score [11],composite z-score [12],composite z-score [13],composite z-score [14],composite z-score [15],composite z-score [16],z-score [17],composite z-score [18],composite z-score [19],z-score [20]
CC(C)(C)OC(=O)CC[C@]1(C(=O)NCc2ccccc2)N=C(c2ccc(OCCCO)cc2)O[C@H]1c1ccccc1N=[N+]=[N-],1,-0.286 (inactive),0.197,0.0272,0.498,2.97,0.521,1.34,-0.0443,1.16,2.59,1.25,0.245,1.01,1.42,1.3,0.566,0.459,1.42,-9.8 (active)
Cc1ccc(S[C@]2(C(=O)NCC(C)C)CC(=O)N(C(C)C)[C@@H]2c2ccc(CO)cc2)cc1,-0.283,0.0333 (inactive),-0.255,-0.163,0.747,0.301,-0.311,-0.749,-0.589,-0.522,-1.15,0.259,-0.267,-1.48,0.259,0.206,0.69,-0.477,-1.76,-0.204 (inactive)
O=C(O)[C@H]1C[C@H]2C(=O)N[C@@H](Cc3ccccc3)C(=O)N2[C@H]1c1ccc(O)cc1,-0.728,1.09 (inactive),-0.0918,-0.0415,0.659,1.88,0.414,1.08,-0.372,0.956,1.19,-0.514,0.171,-0.0232,1.26,0.677,1.2,0.438,0.302,-1.3 (inactive)
COc1ccc([Si](C)(C)[C@@H]2[C@@H](CCn3cc(CCO)nn3)O[C@]3(C(=O)N(Cc4ccc(N5C(=O)c6cccc7cccc5c67)cc4)c4ccccc43)[C@H]2C)cc1,0.651,0.722 (inactive),0.102,-0.061,0.356,0.961,0.234,1.1,0.157,1.12,1.51,0.914,0.87,0.688,0.499,0.103,-0.37,0.518,1.2,-0.685 (inactive)
C=C(/C(=C/C[C@H](OC(C)=O)c1cccc(OCCO)c1)c1cc(C(=O)OC)ccc1OC)C(C)C,0.103,0.307 (inactive),-0.0918,-0.126,0.38,0.866,0.172,0.177,-0.767,-0.319,-0.604,-0.389,0.445,-0.624,-0.288,-0.0132,3.18,-0.0603,-0.907,-1.84 (inactive)
